Molecules are shown by their SMILES. The campaign covered roughly 360,000 compounds. About 1,200 (0.33%) were called active. Many of the other results were omitted from the sample, so actives are more common in it than they were. Unmarked numbers belong to inactive results. Cut-off read from the data, not from the text of the source: active = inhibition above about 37%; inactive = the rest.

Chain of Small ubiquitin-related modifier 1 (Homo sapiens) (P63165 whole entry, looked up): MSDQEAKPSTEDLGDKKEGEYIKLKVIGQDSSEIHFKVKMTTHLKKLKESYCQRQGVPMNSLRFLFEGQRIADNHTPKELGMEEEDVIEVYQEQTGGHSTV

The assay addresses Small ubiquitin-related modifier 1 (Homo sapiens) (UniProt P63165). Description: SUMO1 binding to interaction partners, disruption – biochemical, uHTS, primary screen (AID 602429). To be noted: SUMO1 binding to a labelled peptide, TR-FRET, 1 h; at 20 µM; stronger effect = higher value.
`COc1ccc(N2C(=O)/C(=C/c3ccco3)C(=O)NC2=S)cc1`: the inhibition – broadly, the relative decrease from the control value, in per cent – was 88.7% (active).

Consider `COC(=O)C1=C(c2cc3ccccc3s2)C[C@@H]2CC[C@H]1N2C(=O)NCc1cccc2ccccc12`, for which the inhibition is 5.43%.

Regarding `CCCCCn1c(=O)c(C(=O)Nc2c(C)n(C)n(-c3ccccc3)c2=O)c(O)c2ccccc21`, the inhibition was 4.99%.

In the case of `Cc1nn(Cc2ccccc2Cl)c(Cl)c1C(=O)OC(C(=O)NC(N)=O)C(C)C` (stereo not given), the inhibition is -1.52%.

In the case of `CC(=O)N(C1=NCCCS1)c1ccccc1F`, the inhibition was -2.29%.

Take `O=C1NC(=O)C(CCOc2ccccc2)(CCc2ccccc2)C(=O)N1`: the inhibition was -4.22%.

As to `CCCn1c(C(=O)c2ccccc2OC)nc2ccccc21`, the inhibition is -1.49%.

As to `C[C@H]1CN([C@@H](C)CO)C(=O)CCCn2nncc2CO[C@H]1CN(C)C(=O)Oc1cccc2ccccc12`, the inhibition was 0.0734%.

`COc1cccc(N2C(=O)NC(=O)/C(=C\c3ccc([N+](=O)[O-])s3)C2=O)c1`: the inhibition is 38.1% (active).

On to `C=C(C)C1(CCCC)C(=O)NC(=S)NC1=O`, for which the inhibition is 6.06%.

For the origin of these results see PubChem BioAssay AID602429 (Sanford-Burnham Center for Chemical Genomics, 2012).
